Data reported in PubChem BioAssay (EPA / NIEHS).
The source made the active and inactive calls. The calls were made as follows: active = hit-call score of the fitted dose curve at least 0.9, where 1 is the maximum; inactive = score below 0.9.

Experiments:
[1] = biological target: Paired box protein Pax-6 (Homo sapiens) (UniProt P26367); test: ATG_Pax6_CIS: Attagene CIS-FACTORIAL HepG2 Assay for human Paired Box 6 (PAX6) (AID 2282956); conditions: HepG2 CIS-FACTORIAL PAX6 reporter transcription, RNA readout; actives raise or lower the signal
Paired box protein Pax-6 (Homo sapiens), sequence (P26367 whole entry, looked up): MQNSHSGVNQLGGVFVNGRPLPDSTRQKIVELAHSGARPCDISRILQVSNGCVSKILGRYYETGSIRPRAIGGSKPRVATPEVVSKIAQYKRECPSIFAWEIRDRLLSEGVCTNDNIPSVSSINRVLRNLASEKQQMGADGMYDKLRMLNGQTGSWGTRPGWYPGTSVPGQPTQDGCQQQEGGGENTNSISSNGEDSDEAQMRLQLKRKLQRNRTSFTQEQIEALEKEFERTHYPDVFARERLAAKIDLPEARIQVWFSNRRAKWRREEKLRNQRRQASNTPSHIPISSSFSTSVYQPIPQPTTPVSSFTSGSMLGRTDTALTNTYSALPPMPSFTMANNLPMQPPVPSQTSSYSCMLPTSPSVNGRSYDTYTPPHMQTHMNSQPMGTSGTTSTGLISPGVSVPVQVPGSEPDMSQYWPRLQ
Procedure, shortened: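 DMSO-referenced bidirectional fits of reporter mRNA fluorescence; HepG2 with transient cis-promoter MRTUs, 24 h post-dose, RT-PCR plus capillary electrophoresis detection.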

[2] = ATG_RORE_CIS: Attagene CIS-FACTORIAL HepG2 Assay for human RAR-related Orphan Receptor Element (RORE) (AID 2282959); conditions: HepG2 Attagene cis-factorial RORE reporter, mRNA; actives raise or lower the signal
Procedure, shortened: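 Transient MRTU transfection of human HepG2 liver cells (FuGene 6); 24 h compound exposure; TriZol RNA, oligo(dT) RT, PCR, FAM labeling, HpaI cut, CE fragment analysis. DMSO = negative control/baseline.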

[3] = ATG_Sox_CIS: Attagene CIS-FACTORIAL HepG2 Assay for human SRY-box transcription factor (SOX) (AID 2282960); conditions: HepG2 Attagene cis-factorial SOX reporter, mRNA; actives raise or lower the signal
Procedure, shortened: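 Endogenous factor activity in human liver HepG2 cells carrying transfected cis-regulated reporter units. RNA taken 24 h post-dose, reverse-transcribed, PCR-amplified and sized by capillary electrophoresis. Gain or loss of signal fitted relative to DMSO.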

[4] = biological target: Transcription factor Sp1 (Homo sapiens) (UniProt P08047); test: ATG_Sp1_CIS: Attagene CIS-FACTORIAL HepG2 Assay for human Specificity Protein 1 (Sp1) (AID 2282961); conditions: HepG2 Sp1 cis-reporter transcription, actives raise or lower the signal
Transcription factor Sp1 (Homo sapiens), sequence (P08047 whole entry, looked up): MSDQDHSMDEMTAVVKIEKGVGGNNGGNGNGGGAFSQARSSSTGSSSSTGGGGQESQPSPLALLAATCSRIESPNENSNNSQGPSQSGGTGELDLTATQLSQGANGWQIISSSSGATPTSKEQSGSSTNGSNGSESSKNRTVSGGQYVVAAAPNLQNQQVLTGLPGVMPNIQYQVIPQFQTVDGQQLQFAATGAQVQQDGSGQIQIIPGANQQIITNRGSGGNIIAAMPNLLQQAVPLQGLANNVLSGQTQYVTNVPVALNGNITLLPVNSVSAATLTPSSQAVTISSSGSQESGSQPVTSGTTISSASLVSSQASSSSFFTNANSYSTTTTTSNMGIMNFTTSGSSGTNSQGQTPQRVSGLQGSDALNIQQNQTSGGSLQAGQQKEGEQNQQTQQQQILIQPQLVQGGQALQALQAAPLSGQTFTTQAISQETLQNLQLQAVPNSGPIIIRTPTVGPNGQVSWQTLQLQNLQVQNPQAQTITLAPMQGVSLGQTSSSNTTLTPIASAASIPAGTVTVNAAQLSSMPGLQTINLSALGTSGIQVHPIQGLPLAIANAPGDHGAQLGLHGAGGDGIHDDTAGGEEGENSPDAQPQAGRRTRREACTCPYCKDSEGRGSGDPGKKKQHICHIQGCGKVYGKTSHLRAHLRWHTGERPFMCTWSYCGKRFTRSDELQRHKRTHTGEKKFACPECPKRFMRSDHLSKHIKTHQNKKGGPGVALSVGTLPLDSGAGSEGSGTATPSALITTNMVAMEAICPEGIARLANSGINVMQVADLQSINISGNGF
Procedure, shortened: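 Transient MRTU-transfected HepG2, 24 h compound exposure. Total RNA → oligo(dT) RT → PCR of reporter → 6-FAM primer extension → HpaI digest → CE. Endpoint fitted both directions vs DMSO.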

[5] = biological target: Signal transducer and activator of transcription 3 (Homo sapiens) (UniProt P40763); test: ATG_STAT3_CIS: Attagene CIS-FACTORIAL HepG2 Assay for human Signal Transducer and Activator of Transcription 3 (STAT3) (AID 2282963); conditions: HepG2, Attagene cis-factorial STAT3 reporter transcription; actives raise or lower the signal
Signal transducer and activator of transcription 3 (Homo sapiens), sequence (P40763 whole entry, looked up, the tested form may be a part): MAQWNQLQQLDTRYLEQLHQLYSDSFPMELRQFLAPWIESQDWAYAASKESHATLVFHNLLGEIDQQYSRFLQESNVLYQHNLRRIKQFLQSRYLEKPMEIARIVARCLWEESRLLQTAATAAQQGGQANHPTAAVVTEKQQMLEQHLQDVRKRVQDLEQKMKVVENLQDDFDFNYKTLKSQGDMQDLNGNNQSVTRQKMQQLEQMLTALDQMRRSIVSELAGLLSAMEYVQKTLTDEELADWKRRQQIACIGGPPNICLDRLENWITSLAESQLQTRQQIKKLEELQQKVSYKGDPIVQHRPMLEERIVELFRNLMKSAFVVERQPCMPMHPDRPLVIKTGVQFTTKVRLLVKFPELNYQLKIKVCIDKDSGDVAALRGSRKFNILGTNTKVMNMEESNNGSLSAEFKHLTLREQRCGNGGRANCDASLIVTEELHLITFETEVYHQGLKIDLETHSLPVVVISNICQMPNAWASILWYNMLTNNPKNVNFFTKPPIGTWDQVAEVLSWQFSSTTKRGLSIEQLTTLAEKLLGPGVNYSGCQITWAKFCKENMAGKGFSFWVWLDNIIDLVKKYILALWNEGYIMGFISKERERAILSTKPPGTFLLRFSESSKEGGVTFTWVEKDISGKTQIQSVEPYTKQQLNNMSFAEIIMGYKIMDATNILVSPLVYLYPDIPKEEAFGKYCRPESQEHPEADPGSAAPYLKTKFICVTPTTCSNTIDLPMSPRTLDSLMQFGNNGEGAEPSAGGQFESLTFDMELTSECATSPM
Procedure, shortened: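 Readout: fluorescent reporter mRNA fragments resolved by capillary electrophoresis. Setup: HepG2 transfected with MRTUs reporting endogenous transcription-factor activity, dosed 24 h. Gain or loss of signal fitted bidirectionally against DMSO control.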

[6] = ATG_TA_CIS: Attagene CIS-FACTORIAL HepG2 Assay for human TA Basal Promoter (AID 2282964); conditions: HepG2 Attagene CIS-factorial TA basal promoter reporter; actives raise or lower the signal
Procedure, shortened: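 Multiplexed mRNA reporter assay, HepG2, 24 h. Reporter cDNA amplified, 6-FAM primer-extended, HpaI-cut, CE-sized; DMSO = negative control and baseline.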

[7] = ATG_TCF_b_cat_CIS: Attagene CIS-FACTORIAL HepG2 Assay for human T-Cell-Factor with beta-catenin (TCF/b-cat) (AID 2282965); conditions: HepG2 TCF/beta-catenin cis-reporter transcription, actives raise or lower the signal
Procedure, shortened: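 Cells of the HepG2 line carry transiently transfected reporter units whose promoters respond to endogenous factors. Twenty-four hours post-dosing, reporter mRNA induction is measured by fluorescent RT-PCR and capillary electrophoresis, with DMSO as baseline.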

[8] = ATG_PXRE_CIS: Attagene CIS-FACTORIAL HepG2 Assay for human Pregnane X Receptor Element (PXRE) (AID 2282957); conditions: HepG2 Attagene CIS-FACTORIAL PXRE reporter, mRNA; actives raise or lower the signal
Procedure, shortened: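 After a 24 h chemical incubation, total RNA from transfected HepG2 cells was reverse-transcribed and reporter cDNA amplified, FAM-labeled, HpaI-digested and sized by capillary electrophoresis. DMSO served as baseline for bidirectional curve fitting.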

[9] = ATG_SREBP_CIS: Attagene CIS-FACTORIAL HepG2 Assay for human Sterol Regulatory Element Binding (SREBP) (AID 2282962); conditions: HepG2 Attagene cis-factorial SREBP reporter, mRNA; actives raise or lower the signal
Procedure, shortened: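 In this cis-format assay, HepG2 liver cells express reporters controlled by promoter elements responsive to native transcription factors. Exposure lasts 24 h; reporter mRNA fluorescence from capillary electrophoresis gives the signal, fitted bidirectionally against DMSO.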

[10] = ATG_PPRE_CIS: Attagene CIS-FACTORIAL HepG2 Assay for human Peroxisome Proliferator-activated Response Element (PPRE) (AID 2282958); conditions: HepG2 PPRE cis-element reporter, Attagene transcription factor profiling; actives raise or lower the signal
Procedure, shortened: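 HepG2, transient MRTU transfection (cis promoter elements, endogenous TFs). 24 h dosing. RNA → oligo(dT) RT → PCR → 6-FAM primer extension → HpaI digest → CE. Bidirectional fit vs DMSO.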

Measured: AC50

CCOC(=O)N1CCC(=C2c3ccc(Cl)cc3CCc3cccnc32)CC1
active: [1] 7.79 µM | [2] 3.42 µM | [6] 7.49 µM | [7] 8.07 µM
inactive: [3] | [4] | [5]

CO[Si](CCC1CCC2OC2C1)(OC)OC (stereo not given)
inactive: [1] | [8] | [2] | [3] | [4] | [5] | [6] | [7]

CC1=CC[C@H](C(C)C)C=C1
inactive: [1] | [3] | [4] | [9] | [5] | [6] | [7]
active: [8] 1.98 µM

CC(C)c1ccc2c(c1)CC[C@H]1[C@](C)(CN)CCC[C@]21C
inactive: [8] | [4] | [5] | [6]
active: [1] 6.4 µM | [7] 5.65 µM

C[C@]12C=CC(=O)C=C1CC[C@@H]1[C@@H]2[C@@H](O)C[C@@]2(C)[C@H]1CC[C@]2(O)C(=O)CO
active: [8] 100 µM
inactive: [1] | [2] | [4] | [9] | [5] | [7]

O=P(O)(O)Oc1ccccc1
inactive: [1] | [8] | [2] | [4] | [9] | [5] | [6] | [7]

Cc1cnc(NC(=O)C2=C(O)c3ccccc3S(=O)(=O)N2C)s1
inactive: [1] | [10] | [2] | [3] | [4] | [9] | [5] | [6] | [7]

CCO[Si](CCCN=C=O)(OCC)OCC
inactive: [1] | [2] | [4] | [5] | [6] | [7]
active: [8] 13.9 µM

C=C(C)[C@H]1CC=C(C)CC1
active: [8] 51 µM
inactive: [1] | [3] | [4] | [9] | [5] | [6] | [7]

CC1(C)[C@H]2CC[C@]1(C)C(=O)C2
inactive: [1] | [8] | [2] | [3] | [4] | [5] | [6] | [7]

C=C[Si](C)(C)O[Si](C)(C)C=C
active: [8] 27.9 µM
inactive: [1] | [2] | [4] | [9] | [5] | [6] | [7]

O=S(=O)(O)c1cc(S(=O)(=O)O)c2ccc3c(S(=O)(=O)O)cc(S(=O)(=O)O)c4ccc1c2c43
inactive: [1] | [8] | [2] | [3] | [4] | [5] | [6] | [7]

CCCCCCC(O)CO (stereo not given)
inactive: [1] | [8] | [2] | [4] | [9] | [5] | [6] | [7]

CCc1c(C(=O)O)c(=O)cnn1-c1ccc(Cl)cc1
inactive: [1] | [2] | [4] | [5] | [6] | [7]
active: [8] 52.3 µM

Cc1cc(C)c(C)cc1C
inactive: [1] | [8] | [2] | [3] | [4] | [5] | [6] | [7]

CC(C)=CCCC(C)C=O (stereo not given)
active: [8] 8.29 µM
inactive: [1] | [2] | [3] | [9] | [5] | [6] | [7]

O=Cc1ccc(CO)o1
inactive: [1] | [8] | [2] | [4] | [9] | [5] | [6] | [7]

Cn1c([N+](=O)[O-])cnc1COC(N)=O
inactive: [1] | [8] | [2] | [3] | [4] | [5] | [6] | [7]

CC(C)CCCCCOC(=O)CCS
inactive: [1] | [3] | [4] | [9] | [5] | [6] | [7]
active: [8] 6.6 µM

COC(=O)C1=C(C)NC(C)=C(C(=O)OCC(C)C)C1c1ccccc1[N+](=O)[O-] (stereo not given)
inactive: [1] | [3] | [9] | [5] | [6] | [7]

CC(=O)Nc1nnc(S(N)(=O)=O)s1
inactive: [1] | [8] | [2] | [4] | [5] | [6] | [7]
